Reference: PubChem BioAssay AID1159580 (chemical genetic matrix, 2015)
The campaign covered roughly 5,500 compounds. About 2,000 (36%) were called active. About 18% were inconclusive and are not listed. Rule as the data show it: active = normalized growth mostly below about 0.91 (no sharp cut-off); inconclusive = no clear call, values can overlap the other calls; inactive = mostly above about 0.92. This is one part of the list.

Assay: chemical genetic growth profiling, strain panel (AID 1159580);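 also: tested at 20 µM; growth read once vehicle control cultures reached saturation at 30 °C; 1 = growth at the plate median or of vehicle wells; lower values mean less growth of the strain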
Conditions: S. cerevisiae deletion strains, growth OD
[1] = locus YAR019C, strain CDC15, hits give low values
[2] = locus YBL105C, strain PKC1, hits give low values
[3] = locus YBR135W, strain CKS1, hits give low values
[4] = locus YBR136W, strain MEC1, hits give low values
[5] = locus YBR160W, strain CDC28, hits give low values
[6] = locus YDL017W, strain CDC7, hits give low values
[7] = locus YDL028C, strain MPS1, hits give low values
[8] = locus YDL101C, strain DUN1, hits give low values
[9] = locus YDL108W, strain KIN28, hits give low values
[10] = locus YDL132W, strain cdc53, hits give low values
[11] = locus YDL214C, strain PRR2, hits give low values
[12] = locus YDR052C, strain DBF4, hits give low values
[13] = locus YDR054C, strain cdc34, hits give low values
[14] = locus YDR226W, strain ADK1, hits give low values
[15] = locus YDR477W, strain SNF1, hits give low values
[16] = locus YER123W, strain YCK3, hits give low values
[17] = locus YER133W, strain GLC7, hits give low values
[18] = locus YFL009W, strain cdc4, hits give low values
[19] = locus YFL029C, strain CAK1, hits give low values
[20] = locus YFR003C, strain YPI1, hits give low values
[21] = locus YFR019W, strain FAB1, hits give low values
[22] = locus YFR028C, strain CDC14, hits give low values
[23] = locus YGR040W, strain KSS1, hits give low values
[24] = locus YGR052W, strain FMP48, hits give low values
[25] = locus YGR092W, strain DBF2, hits give low values
[26] = locus YHR030C, strain SLT2, hits give low values
[27] = locus YHR079C, strain IRE1, hits give low values
[28] = locus YHR082C, strain KSP1, hits give low values
[29] = locus YHR205W, strain SCH9, hits give low values
[30] = locus YIL147C, strain SLN1, hits give low values
[31] = locus YJL095W, strain BCK1, hits give low values
[32] = locus YJL128C, strain PBS2, hits give low values
[33] = locus YJL157C, strain FAR1, hits give low values
[34] = locus YJR016C, strain ILV3, hits give low values
[35] = locus YJR066W, strain TOR1 (second series), hits give low values
[36] = locus YJR066W, strain TOR1, hits give low values
[37] = locus YKL048C, strain ELM1, hits give low values
[38] = locus YKL067W, strain YNK1, hits give low values
[39] = locus YKL101W, strain HSL1, hits give low values
[40] = locus YKL193C, strain SDS22, hits give low values
[41] = locus YKL203C, strain TOR2, hits give low values
[42] = locus YLR113W, strain HOG1, hits give low values
[43] = locus YLR133W, strain CKI1, hits give low values
[44] = locus YLR403W, strain SFP1, hits give low values
[45] = locus YML070W, strain DAK1, hits give low values
[46] = locus YMR001C, strain CDC5, hits give low values
[47] = locus YMR205C, strain PFK2 (second series), hits give low values
[48] = locus YMR277W, strain FCP1, hits give low values
[49] = locus YNL006W, strain LST8, hits give low values
[50] = locus YNL020C, strain ARK1, hits give low values
[51] = locus YNL161W, strain CBK1, hits give low values
[52] = locus YNL183C, strain NPR1, hits give low values
[53] = locus YNL207W, strain RIO2, hits give low values
[54] = locus YNL222W, strain SSU72, hits give low values
[55] = locus YNL307C, strain MCK1 (second series), hits give low values
[56] = locus YOL078W, strain AVO1, hits give low values
[57] = locus YOL136C, strain PFK27, hits give low values
[58] = locus YOR061W, strain CKA2, hits give low values
[59] = locus YOR119C, strain RIO1, hits give low values
[60] = locus YOR231W, strain MKK1, hits give low values
[61] = locus YOR329C, strain SCD5, hits give low values
[62] = locus YPL031C, strain PHO85, hits give low values
[63] = locus YPL153C, strain RAD53, hits give low values
[64] = locus YPL204W, strain HRR25, hits give low values
[65] = locus YPL209C, strain IPL1, hits give low values
[66] = locus YPL256C, strain CLN2, hits give low values
[67] = locus YPR025C, strain CCL1, hits give low values
[68] = locus YPR106W, strain ISR1, hits give low values
[69] = locus YPR111W, strain DBF20, hits give low values
[70] = strain NNK1, hits give low values
[71] = strain TSCII, hits give low values

Measured: normalized growth

COC(=O)C1=C(Nc2ccccc2NS(=O)(=O)c2ccc(C(F)(F)F)cc2Cl)CSC1
inactive: [1] 0.977 | [2] 0.983 | [3] 0.976 | [4] 0.978 | [5] 0.977 | [6] 0.973 | [7] 0.976 | [8] 0.962 | [9] 0.985 | [10] 0.984 | [11] 0.939 | [12] 0.987 | [13] 0.995 | [14] 0.972 | [15] 0.947 | [16] 0.944 | [17] 0.966 | [18] 0.985 | [19] 0.973 | [20] 0.984 | [21] 0.976 | [22] 0.964 | [23] 0.933 | [24] 1.03 | [25] 0.957 | [26] 0.977 | [27] 0.97 | [28] 1.02 | [29] 0.972 | [30] 0.987 | [31] 0.985 | [32] 0.919 | [33] 0.949 | [34] 0.972 | [35] 0.942 | [36] 1.03 | [37] 0.945 | [38] 0.959 | [39] 0.932 | [40] 0.975 | [41] 1.01 | [43] 0.937 | [44] 0.903 | [45] 0.928 | [46] 0.977 | [47] 0.952 | [48] 0.985 | [49] 0.989 | [50] 0.951 | [51] 0.977 | [52] 0.966 | [53] 0.967 | [54] 0.978 | [55] 0.953 | [56] 0.975 | [57] 0.935 | [58] 0.955 | [59] 1.02 | [60] 0.91 | [61] 0.985 | [62] 0.971 | [63] 0.948 | [64] 0.936 | [65] 0.975 | [66] 0.918 | [67] 0.982 | [68] 0.943 | [69] 0.979 | [70] 0.971 | [71] 0.978
active: [42] 0.84

COC(=O)c1sccc1NS(=O)(=O)c1cc(Cl)cc(Cl)c1
inactive: [1] 0.955 | [2] 0.946 | [3] 0.958 | [4] 0.951 | [5] 0.947 | [6] 0.954 | [7] 0.958 | [8] 0.949 | [9] 0.961 | [10] 0.958 | [11] 0.975 | [12] 0.957 | [13] 0.944 | [14] 0.954 | [15] 0.977 | [16] 0.994 | [17] 0.987 | [18] 0.954 | [19] 0.951 | [20] 0.957 | [21] 0.967 | [22] 0.958 | [23] 0.981 | [24] 1.05 | [25] 0.948 | [26] 1.04 | [27] 1.01 | [28] 1.06 | [29] 0.992 | [30] 0.955 | [31] 1.07 | [32] 0.925 | [33] 0.976 | [34] 0.959 | [35] 1.01 | [36] 1.06 | [37] 0.939 | [38] 0.973 | [39] 0.959 | [40] 0.958 | [41] 1.05 | [42] 0.92 | [43] 0.962 | [44] 0.996 | [45] 0.991 | [46] 0.949 | [47] 0.978 | [48] 0.96 | [49] 0.96 | [50] 0.964 | [51] 0.954 | [52] 1.02 | [53] 0.955 | [54] 0.953 | [55] 0.956 | [56] 0.963 | [57] 0.996 | [58] 0.979 | [59] 1.03 | [60] 0.986 | [61] 0.961 | [62] 0.987 | [63] 1.01 | [64] 0.975 | [65] 0.947 | [66] 0.963 | [67] 0.957 | [68] 0.945 | [69] 0.935 | [70] 0.948 | [71] 0.952
